Laboratory results published in PubChem BioAssay (EPA / NIEHS).
“And” between values parts separate entries of the source, which are not always exact repeats. Identical values can stand only once. Inconclusive results are not listed. The source holds several records for some structures; these can differ, active in one and inactive in another. The source made the active and inactive calls. Rule for the calls, unless noted: active = hit-call score of the fitted dose curve at least 0.9, where 1 is the maximum; inactive = score below 0.9.

assay: CCTE_Shafer_MEA_dev_per_burst_spike_percent: CCTE's Neural Network Formation Assay for Percent of Spikes in a Burst, Shafer Lab (AID 2284032);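 for AC50: fitted as a decrease in burst spike percentage below DMSO baseline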
Summary of the method: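 Rat primary cortical neurons on 16-electrode MEA wells, dosed from plating day 0 for 12 days with renewal on DIV 5 and 9; spikes-in-bursts percentage averaged over bursting electrodes, collapsed as AUC across days 5, 7, 9, 12; loss direction versus DMSO.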

| Compound | AC50 | outcome |
| --- | --- | --- |
| CN(C)C(=S)SSC(=S)N(C)C | 0.0103 µM (active) |  |
| CCCCOC(=O)c1ccccc1C(=O)OCCCC | 75.3 µM (active) |  |
| CCNc1nc(Cl)nc(NC(C)C)n1 |  | inactive |
| C=CCC1=C(C)C(OC(=O)C2C(C=C(C)C)C2(C)C)CC1=O (centres undefined) | 14.8 µM (active) | inactive |
| C=CC1(C)OC(=O)N(c2cc(Cl)cc(Cl)c2)C1=O (centres undefined) |  | inactive |
| CCCCNC(=O)n1c(NC(=O)OC)nc2ccccc21 | 15 µM (active) |  |
| COc1ccc(C(c2ccc(OC)cc2)C(Cl)(Cl)Cl)cc1 | 4.51 µM (active) |  |
| COC(=O)N(OC)c1ccccc1COc1ccn(-c2ccc(Cl)cc2)n1 | 184 nM (active) and 27 nM (active) |  |
| CCOc1cc(Oc2ccc(C(F)(F)F)cc2Cl)ccc1[N+](=O)[O-] | 12.8 µM (active) |  |
| CO/C=C(/C(=O)OC)c1ccccc1Oc1cc(Oc2ccccc2C#N)ncn1 | 1.64 µM (active) and 1.26 µM (active) |  |
| COP(N)(=O)SC (centres undefined) |  | inactive |
| Cc1ccc(-c2c(Cl)nc(C#N)n2S(=O)(=O)N(C)C)cc1 | 18.3 µM (active) |  |
| CC(C)(C)c1ccc(CSc2cnn(C(C)(C)C)c(=O)c2Cl)cc1 | 0.00382 µM (active) |  |
| COP(=S)(OC)Oc1nc(Cl)c(Cl)cc1Cl |  | inactive |
| CCCCNC(=O)OCC#CI | 3.25 µM (active) and 1.37 µM (active) |  |
| CCCCC(CC)COC(=O)c1ccccc1C(=O)OCC(CC)CCCC (centres undefined) | 15 µM (active) and 9.27 µM (active) | inactive |
| C=CCC1=C(C)[C@@H](OC(=O)[C@@H]2[C@@H](C=C(C)C)C2(C)C)CC1=O |  | inactive |
| N#Cc1nn(-c2c(Cl)cc(C(F)(F)F)cc2Cl)c(N)c1S(=O)C(F)(F)F (centres undefined) |  | inactive |
| Cc1c(F)c(F)c(COC(=O)C2C(/C=C(\Cl)C(F)(F)F)C2(C)C)c(F)c1F (centres undefined) | 1.83 µM (active) |  |
| CNC(=O)ON=CC(C)(C)SC |  | inactive |
| CCOC(=O)CC(SP(=S)(OC)OC)C(=O)OCC (centres undefined) | 20.9 µM (active) and 15 µM (active) |  |

assay: CCTE_Deisenroth_AIME_384WELL_CTox_Active: Cytotoxicity Assessment (CTOX) in CCTE's 384-well Estrogen Receptor Transactivation Assay with AIME metabolic competence (metabolism positive), Deisenroth Lab (AID 2284037; active = hit-call score of the fitted dose curve at least 0.9, where 1 is the maximum;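 note: chemicals first conditioned 2 h by alginate-bound induced rat liver S9 before cells; activity means signal loss indicating cell death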)
Summary of the method: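 VM7Luc4E2 breast cells received medium pre-incubated 2 h with chemical over alginate microspheres holding induced male Sprague Dawley rat liver S9; viability read 24 h later by protease-substrate fluorescence. Loss of signal, bidirectional fit, 0.002–200 uM.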

| Compound | outcome | AC50 |
| --- | --- | --- |
| CCON=C(CC)C1=C(O)CC(c2c(C)cc(C)cc2C)CC1=O (centres undefined) | inactive |  |
| CCNc1nc(Cl)nc(NC(C)C)n1 | inactive |  |
| COc1cnc(OC)n2nc(NS(=O)(=O)c3c(OCC(F)F)cccc3C(F)(F)F)nc12 | inactive |  |
| CCc1nn(C)c(C(=O)NCc2ccc(C(C)(C)C)cc2)c1Cl |  | 1.82 µM (active) |
| C#CCOS(=O)OC1CCCCC1Oc1ccc(C(C)(C)C)cc1 (centres undefined) |  | 18.6 µM (active) |
| COC(=O)N(OC)c1ccccc1COc1ccn(-c2ccc(Cl)cc2)n1 |  | 2.68 µM (active) |
| CCOc1cc(Oc2ccc(C(F)(F)F)cc2Cl)ccc1[N+](=O)[O-] | inactive |  |
| CC(C)(C)c1ccc(CSc2cnn(C(C)(C)C)c(=O)c2Cl)cc1 |  | 19.8 µM (active) |
| CCCCNC(=O)OCC#CI |  | 145 µM (active) |
| N#Cc1cc(Br)c(O)c(Br)c1 | inactive |  |
| Oc1ccccc1-c1ccccc1 | inactive |  |
